Measured values: PubChem BioAssay AID756 (University of Pittsburgh Molecular Library Screening Center, 2007)
The list shows a part of the results.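 Rule for the calls: active = both duplicate runs show 50% or greater inhibition; inconclusive = only one duplicate run shows over 50% inhibition; inactive = both runs show under 50% inhibition.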

Experiment: compound interference with Plk1 assay readout, artefact control for Plk1 kinase inhibitor project, biochemical, TR-FRET, compound added post-reaction (AID 756);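 note: 0% = DMSO max control and 100% = H-89 min control inhibited reaction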
Settings: at 10 µM, active compounds read high

Inhibition (interference), inactive:
CC1CSc2nnc(CCc3ccccc3)n21 (stereo unspecified) -58.9%
Cc1ccnc(N2C(=O)c3ccccc3C2Nc2ccc3c(c2)OCCO3)c1 (stereo unspecified) -50.1%
C[N+]1(CCNC(=O)/C=N/O)CCCCC1 -46.6%
CC1CN(c2cc(=O)n(Cc3ccc(F)cc3)c(=O)[nH]2)CC(C)O1 (stereo unspecified) -49.5%
COc1ccc(-c2nc(CS(=O)CC(=O)NCc3cccnc3)c(C)o2)cc1OC (stereo unspecified) -52.6%
O=C(Nc1cccc(F)c1)c1ccc(S(=O)(=O)N2CCCC2)cc1 -44.8%
